This is part of a sample that, as a whole, favours compounds with a hit. Of some 79,000 tested, about 15% had one in any assay. Values without a mark were called inactive. Calls of active or inactive are those of the source. Rule as the data show it: active = growth inhibition above about 70%; inactive = the rest.
Experiment: NCI Yeast Anticancer Drug Screen. Data for the bub3 strain (AID 167)
Details: S. cerevisiae bub3 mutant strain, hits give high values
Protocol: Growth inhibition of yeast strains with defined genetic alterations is measured as a screen for potential anti-cancer activity. Selected strains with alterations in DNA damage repair or cell cycle control were exposed to compounds and growth inhibition was measured relative to vehicle treated controls. The strain used in this assay is bub3

[1] = at 5.0 µM (retest, dose inferred, filed as 0.5)
[2] = at 50.0 µM (retest, dose inferred, filed as 5.0)

| Compound | growth inhibition (at 1.2 µM) [%] | growth inhibition (at 3.7 µM) [%] | growth inhibition [1] [%] | growth inhibition (at 11.0 µM) [%] | growth inhibition (at 33.0 µM) | growth inhibition [2] | growth inhibition (at 50.0 µM) | growth inhibition (at 100.0 µM) |
| --- | --- | --- | --- | --- | --- | --- | --- | --- |
| CC1CCN(CCC(=O)c2ccc(Cl)cc2)CC1 | 1 | 6 | 18 | 11 | 24% | 50% | 81.7% (active) | 31% |
| COc1cc(/C=C2\CCc3ccccc3C2=O)cc(OC)c1OC | -29 | -13 | -3 | 32 | 76% (active) | 86% (active) | 74.3% (active) | 85% (active) |
| CC(=O)[O][Bi]([c]1ccccc1)[c]1ccccc1 | 15 | 13 | 22 | 56 | 91% (active) | 96% (active) | 83.2% (active) | 94% (active) |
| CC(=O)Oc1cc(-c2cc(OC(C)=O)c(OC(C)=O)c3ccccc23)c2ccccc2c1OC(C)=O | 3 | 4 | 17 | 7 | 26% | 93% (active) | 86.8% (active) | 87% (active) |
| CC1=NN(c2cccc(Cl)c2)C(=O)C1 | -42 | -33 | 27 | -32 | -36% | 33% | 57.1% | 29% |

Source: PubChem BioAssay (NCI)
